Where two headings read alike, the source gives them in different places.
Columns and labels:
Design in all cases: species or system human, MV4-11 + K-562 + COLO205 + SK-N-BE2 + OVCAR-8
AKT1 = settings: read-out: apparent Kd, n = 1
AKT2 = settings: read-out: apparent Kd; compound concentrations:100 nM and 1000 nM (sheet 'Samples'); n = 1
ATM = settings: read-out: apparent Kd; compound concentrations:100 nM and 1000 nM (sheet 'Samples'); n = 1
CIT = settings: read-out: apparent Kd; compound concentrations:100 nM and 1000 nM (sheet 'Samples'); n = 1
ERBB3 = settings: read-out: apparent Kd; compound concentrations:100 nM and 1000 nM (sheet 'Samples'); n = 1
GSK3A = settings: read-out: apparent Kd; compound concentrations:100 nM and 1000 nM (sheet 'Samples'); n = 1
GSK3B = settings: read-out: apparent Kd; compound concentrations:100 nM and 1000 nM (sheet 'Samples'); n = 1
LATS1 = settings: read-out: apparent Kd; compound concentrations:100 nM and 1000 nM (sheet 'Samples'); n = 1
MARK2 = settings: read-out: apparent Kd; compound concentrations:100 nM and 1000 nM (sheet 'Samples'); n = 1
MARK3 = settings: read-out: apparent Kd; compound concentrations:100 nM and 1000 nM (sheet 'Samples'); n = 1
MARK4 = settings: read-out: apparent Kd; compound concentrations:100 nM and 1000 nM (sheet 'Samples'); n = 1
PAK4 = settings: read-out: apparent Kd; compound concentrations:100 nM and 1000 nM (sheet 'Samples'); n = 1
PAK6 = settings: read-out: apparent Kd; compound concentrations:100 nM and 1000 nM (sheet 'Samples'); n = 1
PKN1 = settings: read-out: apparent Kd; compound concentrations:100 nM and 1000 nM (sheet 'Samples'); n = 1
PKN3 = settings: read-out: apparent Kd; compound concentrations:100 nM and 1000 nM (sheet 'Samples'); n = 1
PRKACA = settings: read-out: apparent Kd; compound concentrations:100 nM and 1000 nM (sheet 'Samples'); n = 1
PRKACB = settings: read-out: apparent Kd; compound concentrations:100 nM and 1000 nM (sheet 'Samples'); n = 1
PRKCD = settings: read-out: apparent Kd; compound concentrations:100 nM and 1000 nM (sheet 'Samples'); n = 1
PRKCQ = settings: read-out: apparent Kd; compound concentrations:100 nM and 1000 nM (sheet 'Samples'); n = 1
PRKG1 = settings: read-out: apparent Kd; compound concentrations:100 nM and 1000 nM (sheet 'Samples'); n = 1
PRKX = settings: read-out: apparent Kd; compound concentrations:100 nM and 1000 nM (sheet 'Samples'); n = 1
TTN = settings: read-out: apparent Kd; compound concentrations:100 nM and 1000 nM (sheet 'Samples'); n = 1
ADRBK1 = settings: read-out: apparent Kd, compound concentrations: 100 nM and 1000 nM (sheet 'Samples'), n = 1
FLT3 = settings: read-out: apparent Kd; compound concentrations: 100 nM and 1000 nM (sheet 'Samples'), CATDS: 0.87351473919373701; n = 1
NNT = settings: read-out: apparent Kd, compound concentrations: 100 nM and 1000 nM (sheet 'Samples'), n = 1
PDGFRB = settings: read-out: apparent Kd; compound concentrations: 100 nM and 1000 nM (sheet 'Samples'), CATDS: 0.21575328371949701; n = 1
MAP2K2 = settings: read-out: apparent Kd; compound concentrations: 100 nM and 1000 nM (sheet 'Samples'), CATDS: 0.29465532437802699; n = 1
BMPR1A = settings: read-out: apparent Kd; compound concentrations: 100 nM and 1000 nM (sheet 'Samples'), CATDS: 0.16431444601058101; n = 1
CAMK4 = settings: read-out: apparent Kd; compound concentrations: 100 nM and 1000 nM (sheet 'Samples'), CATDS: 0.11933253309467701; n = 1
EGFR = settings: read-out: apparent Kd; compound concentrations: 100 nM and 1000 nM (sheet 'Samples'), CATDS: 0.109679225268286; n = 1
ILK = settings: read-out: apparent Kd; compound concentrations: 100 nM and 1000 nM (sheet 'Samples'), CATDS: 0.116106966266716; n = 1
OPA1 = settings: read-out: apparent Kd; compound concentrations: 100 nM and 1000 nM (sheet 'Samples'), CATDS: 0.52668483019397605; n = 1
PIK3C3 = settings: read-out: apparent Kd; compound concentrations: 100 nM and 1000 nM (sheet 'Samples'), CATDS: 0.14677884590005799; n = 1

CCn1c(-c2nonc2N)nc2c(C#CC(C)(C)O)ncc(OC[C@@H]3CCCN3)c21.O=C(O)C(F)(F)F [GSK614526A]
potency estimated from few doses (AKT1; compound concentrations:100 nM and 1000 nM (sheet 'Samples')): 1090 nM | potency estimated from few doses (AKT2): 934 nM | potency estimated from few doses (ATM): 303 nM | potency estimated from few doses (CIT): 983 nM | potency estimated from few doses (ERBB3): 1810 nM | potency estimated from few doses (GSK3A): 365 nM | potency estimated from few doses (GSK3B): 440 nM | potency estimated from few doses (LATS1): 634 nM | potency estimated from few doses (MARK2): 762 nM | potency estimated from few doses (MARK3): 607 nM | potency estimated from few doses (MARK4): 1040 nM | potency estimated from few doses (PAK4): 66.7 nM | potency estimated from few doses (PAK6): 821 nM | potency estimated from few doses (PKN1): 215 nM | potency estimated from few doses (PKN3): 150 nM | potency estimated from few doses (PRKACA): 144 nM | potency estimated from few doses (PRKACB): 510 nM | potency estimated from few doses (PRKCD): 2140 nM | potency estimated from few doses (PRKCQ): 1170 nM | potency estimated from few doses (PRKG1): 69.9 nM | potency estimated from few doses (PRKX): 1.38 nM | potency estimated from few doses (TTN): 544 nM

Cn1cc(C2=C(c3cn(-c4ccccc4)c4ccccc34)C(=O)NC2=O)c2ccccc21 [RO0318564-000]
potency estimated from few doses (AKT1; compound concentrations: 100 nM and 1000 nM (sheet 'Samples'), CATDS: 1): 2080 nM

Cc1cccc(Nc2ncc(-c3ccccc3)o2)c1 [GW632046X]
potency estimated from few doses (ADRBK1; CATDS: 0.18601551584516901): 1420 nM | potency estimated from few doses (FLT3): 26.1 nM | potency estimated from few doses (NNT; CATDS: 0.20642475044215899): 1000 nM | potency estimated from few doses (PDGFRB): 873 nM

Cc1cc(N2Cc3ccccc3C2)nc(Nc2ccc(S(=O)(=O)N3CCOCC3)cc2)n1.Cl [GSK1669917A]
potency estimated from few doses (ADRBK1; CATDS: 0.38079622737555602): 1290 nM | potency estimated from few doses (MAP2K2): 2170 nM | potency estimated from few doses (NNT; CATDS: 0.33555608244827101): 1640 nM

Cl.O=C(Nc1cccc(-c2nn3ncccc3c2-c2ccnc(Nc3cccnc3)n2)c1)c1c(F)cccc1F [GSK312879A]
potency estimated from few doses (AKT1; compound concentrations: 100 nM and 1000 nM (sheet 'Samples'), CATDS: 0.123574579018809): 1640 nM | potency estimated from few doses (BMPR1A): 841 nM | potency estimated from few doses (CAMK4): 1800 nM | potency estimated from few doses (EGFR): 2310 nM | potency estimated from few doses (ILK): 1950 nM | potency estimated from few doses (OPA1): 116 nM | potency estimated from few doses (PIK3C3): 1070 nM

— publication PMC11062922 (Nature Chemical Biology, 2023)
